This passage reports corrected activity, negative = more killing and z-score results from PubChem BioAssay AID1508625 (Wald Lab, School of Medicine, Case Western Reserve …, 2021).

A short description of this test: enhancers of NK cell killing of ovarian tumor cells, primary screen, imaging, OVCAR3, primary NK cells, calcein-AM imaging (AID 1508625).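 Also: compound given to NK cells 16 h before adding targets at 1.5 to 1 ratio.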 Particulars: OVCAR3 lysis by primary NK cells, at 5 µM; z-score: measured here: robust Z-score, single-point normalisation.

Regarding `O=C(O)CCn1ncc2ccccc21`, the corrected activity, negative = more killing was -4.13% and the z-score was -1.31.
In the case of `O=C(Nc1c[nH]c(=O)[nH]c1=O)c1ccc(N2C(=O)C3C4C=CC(C4)C3C2=O)cc1` (stereo not given), the corrected activity, negative = more killing was 0.344% and the z-score is 0.184.
For `CC1CCN(CCCCCOc2ccccc2Br)CC1`, in that order: -0.201% and -0.0828.
For `OCCNCCCOc1ccccc1F`, in that order: -1.78% and -0.566.
Taken in the same sequence, the figures for `CCCCOc1ccc(CN2CCN3CCCC3C2C)cc1` (stereo not given) were -3.8% and -1.66.
Turning to `Cc1ccc(C(=O)Oc2cccc(C(=S)N3CCOCC3)c2)cc1`, the corrected activity, negative = more killing was 1.48% and the z-score is 0.458.
Taken in the same sequence, the figures for `Cc1[nH]c2ccc(-c3n[nH]c(=S)n3C)cc2c1C` were -0.764% and -0.278.
Taken in the same sequence, the figures for `Cc1ccc(S(=O)(=O)NN=Cc2ccc(I)cc2)cc1` were -2.58% and -0.82.
Taken in the same sequence, the figures for `COc1ccc(NC(=O)CN(C)S(=O)(=O)c2cccs2)cc1OC` were -4.46% and -1.26.
With `COc1ccccc1CNc1nc(-c2ccc(Br)cc2)nc2ccccc12`, the corrected activity, negative = more killing was -2.39% and the z-score was -1.28.
With `CCCCOC(=O)c1ccc2c(c1)C(=O)N(c1cccc(Cl)c1)C2=O`, the corrected activity, negative = more killing was -8.14% and the z-score was -2.52.
Taken in the same sequence, the figures for `Cc1ccc2cccnc2c1[N+](=O)[O-]` were -3.53% and -0.744.
For `COc1c(Cl)cc(Cl)cc1C(=O)n1nc(C)cc1C`, in that order: -2.7% and -1.06.
For `CC(=O)c1cccc(NC(=O)CSc2ccc(Cl)cc2)c1`, in that order: -1.79% and -0.668.
For `Cc1nn2c(N)cc(-c3ccccc3)nc2c1-c1ccccc1`, the corrected activity, negative = more killing is -0.835% and the z-score was -0.365.
For `S=C1CSc2ccccc2N1`, in that order: -1.4% and -0.377.
With `CC(C)NCCCCOc1ccccc1-c1ccccc1`, the corrected activity, negative = more killing is 1.68% and the z-score is 0.626.
Taken in the same sequence, the figures for `O=C(c1ccccc1Br)N1N=C(c2ccccc2)CC1(O)C(F)(F)F` (stereo not given) were -3.24% and -1.24.
Taken in the same sequence, the figures for `O=C(CSCc1ccccc1F)N1CCc2ccccc21` were -9.83% and -2.65.
Taken in the same sequence, the figures for `COc1ccc(CN2C(=O)c3ccccc3C2C(=O)NCCCN2CC(C)CC(C)C2)cc1` (stereo not given) were -3.06% and -0.869.
Turning to `CCOC(=O)c1ccc2c(c1)[C@@H]1C=CC[C@@H]1[C@H](c1ccccc1Br)N2`, the corrected activity, negative = more killing is 3.06% and the z-score was 0.914.
Turning to `CCOC(=O)C1=C(N)OC2=C(C(=O)CC(C)(C)C2)C1c1ccc(O)cc1` (stereo not given), the corrected activity, negative = more killing was -4.12% and the z-score is -1.28.
Turning to `COc1ccc(OC)c(-n2c(=S)[nH]c3cc(C(=O)Nc4ccc5c(c4)CCC5)ccc3c2=O)c1`, the corrected activity, negative = more killing is -3.65% and the z-score was -1.16.
For `COc1ccc(C2=NN(C(=O)c3ccc(Br)o3)C(c3ccc(N(C)C)cc3)C2)cc1OC` (stereo not given), in that order: -3.55% and -1.9.
For `Cc1ccc(C(=O)Nc2cccc3c2C(=O)c2ccccc2C3=O)o1`, in that order: -2.82% and -1.16.
As for `Cc1cc(=O)n2[nH]c(C)cc2n1`, the corrected activity, negative = more killing is -3.27% and the z-score is -0.975.
For `C=CCN1C(=O)C(=Cc2ccc(OCc3ccccc3Cl)c(OC)c2)SC1=S`, in that order: -6.24% and -1.98.
For `O=C1C(=O)N(Cc2cccnc2)C(c2ccccc2)C1=C(O)c1ccc(F)cc1` (stereo not given), in that order: -1.93% and -0.837.
Turning to `O=C(NN=Cc1ccc[nH]1)C(O)c1ccccc1` (stereo not given), the corrected activity, negative = more killing is -2.59% and the z-score was -0.823.
As to `Cc1cc(-n2c(N)c(C(N)=O)sc2=S)ccc1Cl`, the corrected activity, negative = more killing was -4.14% and the z-score is -1.1.
Taken in the same sequence, the figures for `Cc1ccc(OCCNC(=O)C2CCCCC2)cc1` were -4.66% and -2.59.
Taken in the same sequence, the figures for `O=C(c1ccc2c(=O)n(Cc3ccco3)c(=S)[nH]c2c1)N1CCOCC1` were -3.78% and -1.2.
Taken in the same sequence, the figures for `N#Cc1c(NC(=O)c2ccc(Cl)c(S(=O)(=O)N3CCOCC3)c2)sc2c1CCCC2` were -5.49% and -1.95.
As to `COCCOC(=O)C1=C(C)N(C)C(=O)NC1c1ccccc1Cl` (stereo not given), the corrected activity, negative = more killing was -3.72% and the z-score was -1.32.
Taken in the same sequence, the figures for `CCCCNC(=O)c1c[nH]c2ccc(S(=O)(=O)Nc3cccc(SC)c3)cc2c1=O` were -1.92% and -0.471.
For `COc1ccccc1OCCCCCCN1CCOCC1`, in that order: -4.44% and -1.82.
As for `COc1cc2c(cc1NCc1ccccn1)oc1ccccc12`, the corrected activity, negative = more killing was -2.51% and the z-score was -1.12.
For `Cc1ccc(NC(=O)Cc2[nH]c3ccccc3c2Sc2ccccc2)cc1`, the corrected activity, negative = more killing was -1.55% and the z-score was -0.584.
`COc1ccc2ccccc2c1C=Nc1cc(C)ccc1C`: the corrected activity, negative = more killing is -0.753% and the z-score was -0.32.
Turning to `Cc1sc(NC(=O)C2c3ccccc3Oc3ccccc32)c(C(N)=O)c1C`, the corrected activity, negative = more killing is -5.26% and the z-score was -2.16.
Taken in the same sequence, the figures for `Cc1ccc(NC(=O)CCNC(=O)Cn2cnc3ccccc3c2=O)c(Br)c1` were -0.469% and -0.149.
Taken in the same sequence, the figures for `CC(C)c1ccc(CNc2c([N+](=O)[O-])c(=O)oc3ccccc23)cc1` were -0.839% and -0.312.
Taken in the same sequence, the figures for `COc1ccc(C(=O)N2CCN(CC=Cc3ccccc3)CC2)cc1` were -1.03% and -0.422.
Turning to `c1ccc(-c2nnc3n2C2(CCCCC2)Cc2ccccc2-3)cc1`, the corrected activity, negative = more killing is 0.806% and the z-score was 0.417.
Turning to `CC1=C(C(=O)Nc2cccc(Cl)c2)C(c2cccc(Cl)c2)NC(=O)N1` (stereo not given), the corrected activity, negative = more killing is -1.94% and the z-score was -0.84.
